# Measured values: publication PMC7862700, “An all-to-all approach to the identification of sequence-specific readers for epigenetic DNA modifications on cytosine”
# What was measured:
# Test in all cases: DAPPL (digital affinity profiling via proximity ligation, sequencing); 10 mM Tris-HCl pH 7.5, 50 mM NaCl, 1 mM DTT, 4% glycerol, room temperature, 30 min; GST-TFs on glutathione beads, 16-mer random dsDNA library, 0.1% formaldehyde crosslink after washing; high values mean tight binding
# FEV = biological target: T1, FEV (Homo sapiens, UniProt Q99581 1-238); details: protein: recombinant; tags: N-terminal GST; dsDNA, one strand shown
# T1 sequence: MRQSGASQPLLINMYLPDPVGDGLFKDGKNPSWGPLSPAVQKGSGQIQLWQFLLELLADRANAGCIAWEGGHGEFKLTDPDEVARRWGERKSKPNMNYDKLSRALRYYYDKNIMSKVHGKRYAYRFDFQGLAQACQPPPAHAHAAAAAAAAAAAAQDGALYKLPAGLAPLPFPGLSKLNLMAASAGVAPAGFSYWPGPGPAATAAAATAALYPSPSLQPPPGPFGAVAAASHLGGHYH
# How it was run: (§1)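 Binding signal is each hexamer's read frequency for a factor divided by its frequency in the tag-only sample. The factors were GST-fused human transcription factors from yeast, captured on glutathione beads, DNA-barcoded and pooled with that sample. Pools were incubated with 200 nmole of a random double-stranded 16-mer DNA library in Tris/NaCl/DTT/glycerol buffer at room temperature for 30 min, then washed, crosslinked with 0.1% formaldehyde, proximity-ligated with BsaI/T4 ligase (1 h, 37 °C), PCR-amplified and sequenced on an Illumina NextSeq500.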
# ETV5 = ETV5 (Homo sapiens, UniProt P41161 1-510); details: protein: recombinant; tags: N-terminal GST; dsDNA, one strand shown
# ETV5, sequence (P41161 whole entry): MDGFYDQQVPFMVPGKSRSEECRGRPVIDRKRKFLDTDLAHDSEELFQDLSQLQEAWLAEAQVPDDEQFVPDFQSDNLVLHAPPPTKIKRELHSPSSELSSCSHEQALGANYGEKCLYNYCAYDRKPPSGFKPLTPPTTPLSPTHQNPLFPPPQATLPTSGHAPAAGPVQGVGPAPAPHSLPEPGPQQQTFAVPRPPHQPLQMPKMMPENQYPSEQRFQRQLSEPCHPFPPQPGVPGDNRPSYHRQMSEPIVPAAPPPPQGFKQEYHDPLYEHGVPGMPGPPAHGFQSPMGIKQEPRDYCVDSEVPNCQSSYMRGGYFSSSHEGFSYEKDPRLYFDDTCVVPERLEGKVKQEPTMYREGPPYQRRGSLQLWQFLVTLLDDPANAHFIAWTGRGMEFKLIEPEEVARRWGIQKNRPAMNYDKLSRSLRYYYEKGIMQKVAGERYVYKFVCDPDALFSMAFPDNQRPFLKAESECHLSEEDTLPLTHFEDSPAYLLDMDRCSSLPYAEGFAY
# How it was run: as §1
# HSF1 = HSF1 (Homo sapiens, UniProt Q00613 1-529); details: protein: recombinant; tags: N-terminal GST; chain copies: 3; dsDNA, one strand shown
# HSF1, sequence (Q00613 whole entry): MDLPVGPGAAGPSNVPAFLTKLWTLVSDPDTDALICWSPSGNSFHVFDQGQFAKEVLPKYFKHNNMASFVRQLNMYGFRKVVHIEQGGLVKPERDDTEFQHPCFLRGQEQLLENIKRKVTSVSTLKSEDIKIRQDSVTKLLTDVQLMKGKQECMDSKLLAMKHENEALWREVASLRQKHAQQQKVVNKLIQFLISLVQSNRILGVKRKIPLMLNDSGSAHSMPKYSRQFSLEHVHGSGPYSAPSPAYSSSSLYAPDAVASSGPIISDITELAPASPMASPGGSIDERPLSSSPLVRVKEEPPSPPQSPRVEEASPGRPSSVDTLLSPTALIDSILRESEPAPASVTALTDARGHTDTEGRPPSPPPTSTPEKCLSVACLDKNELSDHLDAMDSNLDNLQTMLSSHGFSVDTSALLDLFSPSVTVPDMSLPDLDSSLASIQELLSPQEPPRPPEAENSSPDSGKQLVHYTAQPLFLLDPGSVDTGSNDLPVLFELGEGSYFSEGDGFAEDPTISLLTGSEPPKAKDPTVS
# How it was run: as §1
# SPIC = biological target: T2, SPIC (Homo sapiens, UniProt Q8N5J4 1-248); details: protein: recombinant; tags: N-terminal GST; dsDNA, one strand shown
# T2 sequence: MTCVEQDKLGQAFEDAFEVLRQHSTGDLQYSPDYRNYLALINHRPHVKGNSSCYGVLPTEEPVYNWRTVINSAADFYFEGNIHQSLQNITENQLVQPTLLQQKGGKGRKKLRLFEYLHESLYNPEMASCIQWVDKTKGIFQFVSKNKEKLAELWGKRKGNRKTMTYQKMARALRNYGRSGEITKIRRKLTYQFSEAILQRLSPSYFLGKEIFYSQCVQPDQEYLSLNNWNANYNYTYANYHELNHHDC
# How it was run: as §1
# ELF4 = ELF4 (Homo sapiens, UniProt Q99607 1-663); details: protein: recombinant; tags: N-terminal GST; dsDNA, one strand shown
# ELF4, sequence (Q99607 whole entry): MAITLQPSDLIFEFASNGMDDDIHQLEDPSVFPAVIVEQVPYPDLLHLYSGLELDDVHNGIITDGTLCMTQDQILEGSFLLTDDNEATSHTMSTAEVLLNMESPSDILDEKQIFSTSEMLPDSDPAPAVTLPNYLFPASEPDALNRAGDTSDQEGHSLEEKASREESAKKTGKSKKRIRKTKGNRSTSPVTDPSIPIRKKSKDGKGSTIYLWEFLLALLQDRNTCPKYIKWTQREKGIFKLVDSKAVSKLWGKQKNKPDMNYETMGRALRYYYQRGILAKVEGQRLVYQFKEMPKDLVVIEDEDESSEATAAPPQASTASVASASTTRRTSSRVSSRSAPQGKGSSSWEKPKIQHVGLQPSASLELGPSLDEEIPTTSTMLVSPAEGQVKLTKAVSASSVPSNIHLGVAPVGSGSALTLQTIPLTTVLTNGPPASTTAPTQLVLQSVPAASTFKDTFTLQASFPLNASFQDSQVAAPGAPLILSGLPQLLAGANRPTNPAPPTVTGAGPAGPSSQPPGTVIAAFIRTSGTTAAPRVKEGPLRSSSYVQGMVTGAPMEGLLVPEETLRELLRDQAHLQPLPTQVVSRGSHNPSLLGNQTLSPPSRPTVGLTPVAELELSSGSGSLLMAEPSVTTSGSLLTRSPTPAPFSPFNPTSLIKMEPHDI
# How it was run: as §1
# ELK4 = biological target: T3, ELK4 (Homo sapiens, UniProt P28324-2 1-405); details: protein: recombinant; tags: N-terminal GST; dsDNA, one strand shown
# T3 sequence: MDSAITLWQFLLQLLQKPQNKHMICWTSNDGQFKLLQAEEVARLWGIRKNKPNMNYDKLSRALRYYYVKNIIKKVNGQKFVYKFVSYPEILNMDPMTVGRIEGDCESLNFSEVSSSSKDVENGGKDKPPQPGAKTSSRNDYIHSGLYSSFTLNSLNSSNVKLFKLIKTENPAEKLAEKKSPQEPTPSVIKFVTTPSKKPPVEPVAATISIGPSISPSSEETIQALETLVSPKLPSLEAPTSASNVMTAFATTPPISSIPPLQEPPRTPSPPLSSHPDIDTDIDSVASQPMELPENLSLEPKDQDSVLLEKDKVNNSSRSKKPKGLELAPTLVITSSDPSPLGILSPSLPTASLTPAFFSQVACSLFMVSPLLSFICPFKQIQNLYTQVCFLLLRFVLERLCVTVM
# How it was run: as §1
# ETV2 = biological target: T4, ETV2 (Homo sapiens, UniProt O00321 1-342); details: protein: recombinant; tags: N-terminal GST; dsDNA, one strand shown
# T4 sequence: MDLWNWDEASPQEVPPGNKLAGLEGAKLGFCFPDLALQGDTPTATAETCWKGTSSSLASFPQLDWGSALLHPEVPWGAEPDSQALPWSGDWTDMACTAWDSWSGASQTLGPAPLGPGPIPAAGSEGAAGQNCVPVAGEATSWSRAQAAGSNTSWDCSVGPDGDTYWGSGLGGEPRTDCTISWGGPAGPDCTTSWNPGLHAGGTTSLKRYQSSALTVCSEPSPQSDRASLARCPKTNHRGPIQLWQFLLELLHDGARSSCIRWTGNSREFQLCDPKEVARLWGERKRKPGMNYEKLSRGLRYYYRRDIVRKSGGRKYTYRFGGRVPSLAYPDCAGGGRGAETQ
# How it was run: as §1
# ELF3 = biological target: T5, ELF3 (Homo sapiens, UniProt P78545 1-371); details: protein: recombinant; tags: N-terminal GST; dsDNA, one strand shown
# T5 sequence: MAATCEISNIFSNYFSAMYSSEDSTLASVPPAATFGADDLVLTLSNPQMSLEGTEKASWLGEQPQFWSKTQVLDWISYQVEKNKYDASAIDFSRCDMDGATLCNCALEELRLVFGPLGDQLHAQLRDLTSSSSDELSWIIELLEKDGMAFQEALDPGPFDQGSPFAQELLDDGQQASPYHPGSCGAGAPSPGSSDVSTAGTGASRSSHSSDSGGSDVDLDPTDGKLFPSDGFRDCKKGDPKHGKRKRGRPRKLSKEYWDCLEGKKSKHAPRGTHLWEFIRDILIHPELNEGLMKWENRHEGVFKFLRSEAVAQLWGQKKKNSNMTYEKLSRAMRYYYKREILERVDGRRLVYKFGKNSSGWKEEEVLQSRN
# How it was run: as §1
# CRX = CRX (Homo sapiens, UniProt O43186 1-299); details: protein: recombinant; tags: N-terminal GST; dsDNA, one strand shown
# CRX, sequence (O43186 whole entry): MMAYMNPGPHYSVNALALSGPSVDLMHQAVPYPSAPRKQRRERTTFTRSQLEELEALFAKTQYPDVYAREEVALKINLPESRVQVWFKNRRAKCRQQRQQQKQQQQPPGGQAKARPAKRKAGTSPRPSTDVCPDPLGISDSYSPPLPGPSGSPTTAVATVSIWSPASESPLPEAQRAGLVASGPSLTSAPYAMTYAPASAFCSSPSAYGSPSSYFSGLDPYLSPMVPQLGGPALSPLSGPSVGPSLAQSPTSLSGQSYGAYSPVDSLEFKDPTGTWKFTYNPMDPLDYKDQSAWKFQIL
# How it was run: as §1
# ETV1 = ETV1 (Homo sapiens, UniProt P50549 1-477); details: protein: recombinant; tags: N-terminal GST; dsDNA, one strand shown
# ETV1, sequence (P50549 whole entry): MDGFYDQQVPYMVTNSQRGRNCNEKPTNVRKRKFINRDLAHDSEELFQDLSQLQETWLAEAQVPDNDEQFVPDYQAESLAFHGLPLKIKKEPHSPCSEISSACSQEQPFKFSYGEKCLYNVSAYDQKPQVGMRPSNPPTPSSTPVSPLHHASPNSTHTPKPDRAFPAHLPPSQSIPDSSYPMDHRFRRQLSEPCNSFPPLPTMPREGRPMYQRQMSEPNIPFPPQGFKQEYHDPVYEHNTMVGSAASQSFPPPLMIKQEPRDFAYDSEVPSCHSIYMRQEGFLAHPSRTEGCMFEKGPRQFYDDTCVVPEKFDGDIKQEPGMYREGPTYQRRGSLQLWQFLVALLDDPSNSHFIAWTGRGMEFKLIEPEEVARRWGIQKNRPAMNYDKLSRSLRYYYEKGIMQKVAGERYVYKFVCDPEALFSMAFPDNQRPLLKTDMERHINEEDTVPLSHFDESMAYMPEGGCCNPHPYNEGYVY
# How it was run: as §1
# ERF = biological target: T6, ERF (Homo sapiens, UniProt P50548 1-548); details: protein: recombinant; tags: N-terminal GST; dsDNA, one strand shown
# T6 sequence: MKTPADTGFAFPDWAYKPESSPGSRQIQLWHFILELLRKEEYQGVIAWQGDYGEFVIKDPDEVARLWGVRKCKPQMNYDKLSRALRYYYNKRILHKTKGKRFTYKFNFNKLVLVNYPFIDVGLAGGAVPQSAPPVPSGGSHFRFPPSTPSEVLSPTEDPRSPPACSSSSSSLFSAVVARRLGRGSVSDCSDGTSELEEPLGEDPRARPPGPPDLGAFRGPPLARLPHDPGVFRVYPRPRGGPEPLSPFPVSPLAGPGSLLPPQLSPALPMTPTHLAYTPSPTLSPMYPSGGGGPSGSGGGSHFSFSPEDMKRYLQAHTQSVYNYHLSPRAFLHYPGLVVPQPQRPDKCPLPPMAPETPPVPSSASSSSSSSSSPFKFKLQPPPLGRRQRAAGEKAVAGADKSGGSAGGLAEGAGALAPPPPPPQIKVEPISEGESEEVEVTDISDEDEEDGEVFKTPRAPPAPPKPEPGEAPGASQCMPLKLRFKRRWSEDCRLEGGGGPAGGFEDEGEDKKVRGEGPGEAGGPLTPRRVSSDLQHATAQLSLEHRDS
# How it was run: as §1
# ETV3L = biological target: T7, ETV3L (Homo sapiens, UniProt Q6ZN32 1-361); details: protein: recombinant; tags: N-terminal GST; dsDNA, one strand shown
# T7 sequence: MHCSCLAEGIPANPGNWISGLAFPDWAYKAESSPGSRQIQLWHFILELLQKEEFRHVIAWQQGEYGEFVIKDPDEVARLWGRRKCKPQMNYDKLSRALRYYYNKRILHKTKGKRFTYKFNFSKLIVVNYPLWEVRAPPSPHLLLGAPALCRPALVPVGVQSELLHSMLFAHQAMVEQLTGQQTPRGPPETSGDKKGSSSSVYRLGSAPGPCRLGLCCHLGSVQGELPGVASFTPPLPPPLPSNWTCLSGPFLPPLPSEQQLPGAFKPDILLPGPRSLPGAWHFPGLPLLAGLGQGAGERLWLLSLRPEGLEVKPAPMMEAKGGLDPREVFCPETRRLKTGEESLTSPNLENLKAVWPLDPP
# How it was run: as §1
# ETS2 = biological target: T8, ETS2 (Homo sapiens, UniProt P15036 1-469); details: protein: recombinant; tags: N-terminal GST; dsDNA, one strand shown
# T8 sequence: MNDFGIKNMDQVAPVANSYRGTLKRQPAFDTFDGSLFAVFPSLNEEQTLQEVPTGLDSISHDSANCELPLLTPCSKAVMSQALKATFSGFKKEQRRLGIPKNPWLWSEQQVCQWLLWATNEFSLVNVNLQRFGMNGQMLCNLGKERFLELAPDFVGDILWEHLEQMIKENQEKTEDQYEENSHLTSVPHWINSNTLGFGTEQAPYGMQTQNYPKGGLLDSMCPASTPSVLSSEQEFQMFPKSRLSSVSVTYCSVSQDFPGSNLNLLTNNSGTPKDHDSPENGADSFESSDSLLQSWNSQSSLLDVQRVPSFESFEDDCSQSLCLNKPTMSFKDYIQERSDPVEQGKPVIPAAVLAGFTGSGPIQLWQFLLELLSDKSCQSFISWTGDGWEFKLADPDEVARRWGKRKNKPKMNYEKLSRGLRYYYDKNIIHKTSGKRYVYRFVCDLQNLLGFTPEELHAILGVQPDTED
# How it was run: as §1
# SPDEF = biological target: T9, SPDEF (Homo sapiens, UniProt O95238 1-335); details: protein: recombinant; tags: N-terminal GST; dsDNA, one strand shown
# T9 sequence: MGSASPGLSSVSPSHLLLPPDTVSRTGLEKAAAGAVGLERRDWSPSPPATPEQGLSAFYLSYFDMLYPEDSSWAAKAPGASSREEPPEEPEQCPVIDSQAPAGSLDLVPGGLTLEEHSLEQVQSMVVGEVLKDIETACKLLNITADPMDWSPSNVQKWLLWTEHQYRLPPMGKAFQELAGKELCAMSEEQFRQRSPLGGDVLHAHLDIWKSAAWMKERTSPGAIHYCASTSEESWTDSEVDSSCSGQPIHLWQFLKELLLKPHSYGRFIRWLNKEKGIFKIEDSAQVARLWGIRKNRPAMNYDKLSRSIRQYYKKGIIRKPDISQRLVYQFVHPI
# How it was run: as §1
# ETV7 = biological target: T10, ETV7 (Homo sapiens, UniProt Q9Y603 1-341); details: protein: recombinant; tags: N-terminal GST; dsDNA, one strand shown
# T10 sequence: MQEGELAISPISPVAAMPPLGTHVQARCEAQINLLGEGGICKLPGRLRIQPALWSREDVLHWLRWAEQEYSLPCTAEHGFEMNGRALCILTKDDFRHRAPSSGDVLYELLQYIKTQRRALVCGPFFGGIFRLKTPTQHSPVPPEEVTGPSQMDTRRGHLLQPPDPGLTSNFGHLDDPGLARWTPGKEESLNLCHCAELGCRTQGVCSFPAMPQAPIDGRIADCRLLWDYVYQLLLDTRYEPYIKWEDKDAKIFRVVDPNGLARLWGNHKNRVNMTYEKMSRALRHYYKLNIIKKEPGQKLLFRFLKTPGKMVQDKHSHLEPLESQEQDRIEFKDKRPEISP
# How it was run: as §1
# ELF5 = biological target: T11, ELF5 (Homo sapiens, UniProt Q9UKW6-2 1-255); details: protein: recombinant; tags: N-terminal GST; dsDNA, one strand shown
# T11 sequence: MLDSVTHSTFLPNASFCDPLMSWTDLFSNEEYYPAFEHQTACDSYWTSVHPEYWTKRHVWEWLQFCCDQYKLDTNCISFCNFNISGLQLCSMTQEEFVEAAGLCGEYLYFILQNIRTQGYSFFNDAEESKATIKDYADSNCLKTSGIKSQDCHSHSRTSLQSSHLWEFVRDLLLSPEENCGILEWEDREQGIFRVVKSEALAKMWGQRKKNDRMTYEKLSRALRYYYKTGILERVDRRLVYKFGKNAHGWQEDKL
# How it was run: as §1
# ETV3 = biological target: T12, ETV3 (Homo sapiens, UniProt P41162-2 1-143); details: protein: recombinant; tags: N-terminal GST; dsDNA, one strand shown
# T12 sequence: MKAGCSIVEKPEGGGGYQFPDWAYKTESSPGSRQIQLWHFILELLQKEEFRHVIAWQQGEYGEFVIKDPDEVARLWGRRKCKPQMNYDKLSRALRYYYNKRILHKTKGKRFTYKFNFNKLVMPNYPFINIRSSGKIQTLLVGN
# How it was run: as §1
# ETV6 = ETV6 (Homo sapiens, UniProt P41212 1-452); details: protein: recombinant; tags: N-terminal GST; dsDNA, one strand shown
# ETV6, sequence (P41212 whole entry): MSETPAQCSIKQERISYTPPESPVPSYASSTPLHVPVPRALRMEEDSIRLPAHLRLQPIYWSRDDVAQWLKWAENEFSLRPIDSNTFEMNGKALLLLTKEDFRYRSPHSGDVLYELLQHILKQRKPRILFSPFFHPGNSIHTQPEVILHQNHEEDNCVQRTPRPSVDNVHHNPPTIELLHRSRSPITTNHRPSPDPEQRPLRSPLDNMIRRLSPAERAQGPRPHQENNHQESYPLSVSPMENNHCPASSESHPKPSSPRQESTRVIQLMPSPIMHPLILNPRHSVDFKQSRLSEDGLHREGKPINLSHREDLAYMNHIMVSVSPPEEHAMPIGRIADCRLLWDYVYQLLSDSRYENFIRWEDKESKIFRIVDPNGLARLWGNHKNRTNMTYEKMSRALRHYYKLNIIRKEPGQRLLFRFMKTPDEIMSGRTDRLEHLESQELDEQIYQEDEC
# How it was run: as §1
sequence,measurement,setting,value
ATGCAA,binding signal,FEV,"1.23 fold enrichment (6-mer frequency, TF over GST control)"
same,binding signal,ETV5,"1.25 fold enrichment (6-mer frequency, TF over GST control)"
same,binding signal,HSF1,"1.08 fold enrichment (6-mer frequency, TF over GST control)"
same,binding signal,SPIC,"1.11 fold enrichment (6-mer frequency, TF over GST control)"
same,binding signal,ELF4,"1.25 fold enrichment (6-mer frequency, TF over GST control)"
same,binding signal,ELK4,"1.32 fold enrichment (6-mer frequency, TF over GST control)"
same,binding signal,ETV2,"1.26 fold enrichment (6-mer frequency, TF over GST control)"
same,binding signal,ELF3,"1.36 fold enrichment (6-mer frequency, TF over GST control)"
same,binding signal,CRX,"1.07 fold enrichment (6-mer frequency, TF over GST control)"
same,binding signal,ETV1,"1.26 fold enrichment (6-mer frequency, TF over GST control)"
same,binding signal,ERF,"1.23 fold enrichment (6-mer frequency, TF over GST control)"
same,binding signal,ETV3L,"1.26 fold enrichment (6-mer frequency, TF over GST control)"
same,binding signal,ETS2,"1.26 fold enrichment (6-mer frequency, TF over GST control)"
same,binding signal,SPDEF,"1.3 fold enrichment (6-mer frequency, TF over GST control)"
same,binding signal,ETV7,"1.19 fold enrichment (6-mer frequency, TF over GST control)"
same,binding signal,ELF5,"1.26 fold enrichment (6-mer frequency, TF over GST control)"
same,binding signal,ETV3,"1.17 fold enrichment (6-mer frequency, TF over GST control)"
same,binding signal,ETV6,"1.24 fold enrichment (6-mer frequency, TF over GST control)"
